# According to the antibiotic and cytotoxicity screens of Wong et al. (2023):
# The campaign covered roughly 39,000 compounds. About 1,500 (3.8%) were called active. The entries come from a sample that favours actives as a whole.
# System: HSkMC (human skeletal muscle cells)
# Assay: cytotoxicity call (relative viability < 0.9)
# Details: 10 µM
row,Compound,cytotoxicity call
1,C[C@@H]1CN([C@H](C)CO)C(=O)c2cc(NC(=O)Nc3ccc(C(F)(F)F)cc3)ccc2O[C@@H](C)CCCCO[C@@H]1CN(C)C(=O)Nc1cccc2ccccc12,inactive
2,C[C@H]1CN([C@@H](C)CO)C(=O)c2cc(NC(=O)Nc3cccc4ccccc34)ccc2O[C@@H]1CN(C)Cc1ccc(Oc2ccccc2)cc1,inactive
3,COc1ccc([C@@H]2CC(=O)c3c(O)cc(O[C@@H]4O[C@H](CO[C@@H]5O[C@@H](C)[C@H](O)[C@@H](O)[C@H]5O)[C@@H](O)[C@H](O)[C@H]4O)cc3O2)cc1O,inactive
4,C[C@H]1CN([C@@H](C)CO)C(=O)Cc2cc(NC(=O)Nc3ccc(C(F)(F)F)cc3)ccc2O[C@H]1CN(C)Cc1ccncc1,inactive
5,COc1ccc(S(=O)(=O)Nc2ccc3c(c2)CC(=O)N([C@H](C)CO)C[C@H](C)[C@@H](CN(C)S(=O)(=O)c2ccccc2)O3)cc1,inactive
6,C[C@H]1CN([C@@H](C)CO)C(=O)c2cccc(NS(=O)(=O)c3ccc(F)cc3)c2O[C@H]1CN(C)C(=O)Nc1cccc2ccccc12,inactive
7,COCC(=O)N1C[C@@H](C)[C@H](OC)CN(C)C(=O)c2ccc(NC(=O)Nc3cccc(F)c3)cc2OC[C@@H]1C,inactive
8,COc1cc(C(=O)NC2CCN(C)CC2)ccc1Nc1ncc2c(n1)N(C1CCC(O)CC1)CCC(=O)N2C (configuration not stated),inactive
9,CCCCC(CC)CN1CN(CC(CC)CCCC)CC(C)(N)C1 (configuration not stated),active
10,COc1ccc(cc1)CN1CC[C@]2(CC1)CN([C@@H](CO)c1[nH]c3cc(ccc3c12)OC)C(=O)Nc1ccc(cc1)F,inactive
11,Cc1ccc(S(=O)(=O)Nc2ccc3c(c2)C(=O)N([C@H](C)CO)C[C@H](C)[C@H](CN(C)C(=O)Nc2ccc(F)cc2)OCCCC[C@H](C)O3)cc1,inactive
12,NC(=O)c1cccc(S(N)(=O)=O)c1,inactive
13,C[C@H](CO)N1C[C@H](C)[C@H](CN(C)Cc2ccc(C(F)(F)F)cc2)Oc2ccc(NS(C)(=O)=O)cc2CC1=O,inactive
14,C[C@H]1CN([C@@H](C)CO)S(=O)(=O)c2ccc(C#CC3CC3)cc2O[C@H]1CN(C)Cc1ccc(F)cc1,inactive
15,COc1ccc(NC(=O)Nc2ccc3c(c2)C(=O)N([C@H](C)CO)C[C@@H](C)[C@@H](CN(C)Cc2ccc(C(F)(F)F)cc2)OCCCC[C@H](C)O3)cc1,inactive
16,C[C@H]1CN([C@@H](C)CO)C(=O)Cc2cc(NC(=O)Nc3ccc(C(F)(F)F)cc3)ccc2O[C@H]1CN(C)C(=O)Nc1cccc2ccccc12,inactive
17,C[C@H](CO)N1C[C@H](C)[C@@H](CN(C)C(=O)Nc2cccc3ccccc23)Oc2c(NS(=O)(=O)c3ccc(F)cc3)cccc2C1=O,inactive
18,C[C@H]1CCCCO[C@@H](CN(C)Cc2ccc(C(F)(F)F)cc2)[C@@H](C)CN([C@@H](C)CO)C(=O)c2cc(N(C)C)ccc2O1,inactive
19,COc1cccc(S(=O)(=O)Nc2ccc3c(c2)OC[C@@H](C)N(C(=O)Cc2cccnc2)C[C@H](C)[C@@H](OC)CN(C)C3=O)c1,inactive
20,Cc1noc(C)c1S(=O)(=O)Nc1ccc2c(c1)C(=O)N([C@H](C)CO)C[C@H](C)[C@H](CN(C)C(=O)Nc1ccc(C(F)(F)F)cc1)OCCCC[C@H](C)O2,active
21,C[C@@H]1CN([C@@H](C)CO)C(=O)Cc2cc(NC(=O)Nc3ccc(C(F)(F)F)cc3)ccc2O[C@@H]1CN(C)Cc1ccc(C(=O)O)cc1,inactive

row,Compound,cytotoxicity call
1,CC/1=C(CCC(=O)O)/C/2=C/c3[nH]c(c(c3CCC(=O)O)C)/C=C/3\N=C(/C=C/4\N=C(\C=C1/N2)C(=C4C)C=C)C(=C3C)C=C,inactive
2,O=C(O)CCN1CCCCCC1=O,inactive
3,C[C@@H]1CN([C@@H](C)CO)C(=O)c2cc(C#Cc3ccccc3F)cnc2O[C@@H]1CN(C)C(=O)Cc1cccnc1,inactive
4,C[C@@H]1CCCCO[C@H](CN(C)Cc2ccc(Cl)c(Cl)c2)[C@H](C)CN([C@@H](C)CO)C(=O)c2cc(NS(=O)(=O)c3ccccc3)ccc2O1,active
5,C[C@@H]1CCCCO[C@@H](CN(C)CC2CC2)[C@@H](C)CN([C@H](C)CO)C(=O)c2cc(NC(=O)Nc3cccc4ccccc34)ccc2O1,inactive
6,C[C@@H]1CCCCO[C@@H](CN(C)Cc2ccc(C(=O)O)cc2)[C@@H](C)CN([C@@H](C)CO)C(=O)c2cc(NC(=O)Nc3cccc4ccccc34)ccc2O1,inactive
7,Cc1ccc(S(=O)(=O)N(C)C[C@@H]2Oc3ccc(NC(=O)CCCN(C)C)cc3C(=O)N([C@@H](C)CO)C[C@@H]2C)cc1,inactive
8,CCc1nccn1CC(=O)N[C@H]1C[C@@H](C(=O)OC)N(C)C1,inactive
9,C[C@@H]1CN([C@H](C)CO)C(=O)Cc2cc(NC(=O)Nc3ccc(F)cc3)ccc2O[C@H]1CN(C)Cc1ccc(Cl)c(Cl)c1,active
10,C[C@H](CO)N1C[C@H](C)[C@H](CN(C)Cc2ccc(C(F)(F)F)cc2)OCCCC[C@H](C)Oc2ccc(NS(=O)(=O)c3ccccc3)cc2C1=O,inactive
11,C[C@@H]1CN([C@@H](C)CO)C(=O)Cc2cc(NC(=O)Nc3ccc(C(F)(F)F)cc3)ccc2O[C@H]1CN(C)Cc1ccc(C(F)(F)F)cc1,active
12,Cc1ccccc1[C@@H](c1ncccc1C)N(C)C(=O)C1CCN(CCOc2ccc(Cl)cc2Cl)CC1,active
13,CC1(C)CC(=O)c2c(C(F)(F)F)nn(-c3ccc(C(N)=O)c(O[C@H]4CC[C@H](N)CC4)c3)c2C1,inactive
14,C[C@@H]1CN([C@H](C)CO)C(=O)Cc2cc(NC(=O)Cc3ccccc3)ccc2O[C@@H]1CN(C)Cc1ccc(C(F)(F)F)cc1,inactive
15,C[C@@H]1CN([C@H](C)CO)C(=O)c2cc(-c3cccc(C#N)c3)cnc2O[C@H]1CN(C)C(=O)c1cnccn1,inactive
16,O=C(CCCCCCC(=O)Nc1ccc([C@H]2C[C@H](c3ccccc3)O[C@H](c3ccncc3)O2)cc1)NO,inactive
17,COc1cc(O)c2c(=O)cc(C)oc2c1CC=C(C)C,inactive
18,NS(=O)(=O)c1ccc2c(c1)COC2,inactive
19,COc1cccc(C(=O)Nc2ccc3c(c2)C(=O)N(C)[C@@H]2CC[C@H](CC(=O)NCCCN4CCOCC4)O[C@H]2CO3)c1,inactive
20,CC(C)NC(=O)Nc1ccc2c(c1)C(=O)N([C@@H](C)CO)C[C@@H](C)[C@H](CN(C)CC1CCCCC1)OCCCC[C@@H](C)O2,inactive
21,C[C@@H]1CCCCO[C@H](CN(C)C(=O)Cc2ccccc2)[C@@H](C)CN([C@@H](C)CO)C(=O)c2cc(NC(=O)Nc3ccc(C(F)(F)F)cc3)ccc2O1,inactive

row,Compound,cytotoxicity call
1,C[C@@H]1CN([C@H](C)CO)C(=O)Cc2cc(NS(=O)(=O)c3ccccc3)ccc2O[C@H]1CN(C)Cc1ccc(-c2ccccc2)cc1,active
2,O=C(O)CN1C(=O)c2cccc3cccc(c23)C1=O,inactive
3,CC(C)NC(=O)Nc1ccc2c(c1)CC(=O)N([C@H](C)CO)C[C@H](C)[C@H](CN(C)S(=O)(=O)c1cn(C)cn1)O2,inactive
4,C[C@@H]1CCCCO[C@H](CN(C)CC2CCCCC2)[C@@H](C)CN([C@H](C)CO)C(=O)c2cc(NC(=O)Nc3cccc4ccccc34)ccc2O1,active
5,C[C@@H]1CN([C@@H](C)CO)C(=O)c2cc(NC(=O)CCCN(C)C)ccc2O[C@@H](C)CCCCO[C@@H]1CN(C)CC1CCCCC1,inactive
6,C=CC(C)(O)CCC=C(C)C (configuration not stated),inactive
7,O=C(C[C@H]1CC[C@H]2[C@@H](COC[C@@H](O)CN2Cc2ccccc2F)O1)N[C@@H]1CCN(Cc2ccccc2)C1,inactive
8,COc1ccc(NC(=O)Nc2ccc3c(c2)C(=O)N([C@H](C)CO)C[C@@H](C)[C@H](CN(C)Cc2ccc(C(F)(F)F)cc2)OCCCC[C@@H](C)O3)cc1,inactive
9,O=C(CCCCCCC(=O)Nc1ccc([C@H]2O[C@@H](COc3ccccc3)C[C@H](c3ccccc3)O2)cc1)NO,inactive
10,COc1ccc(C#Cc2ccc3c(c2)O[C@@H](CN(C)C(C)=O)[C@@H](C)CN([C@H](C)CO)S3(=O)=O)cc1,inactive
11,CCOc1cc(OCC)cc(C(=O)N[C@@H](Cc2ccc(-n3cc(-c4ccc(C(=O)NO)s4)nn3)cc2)C(=O)OC)c1,inactive
12,O=C(N[C@H](c1ccc2ccccc2n1)c1cccs1)C1CCN(Cc2cccc(C(F)(F)F)c2)CC1,inactive
13,COc1ccc(S(=O)(=O)Nc2ccc3c(c2)C(=O)N([C@@H](C)CO)C[C@H](C)[C@H](CN(C)Cc2ccc(C(=O)O)cc2)OCCCC[C@H](C)O3)cc1,inactive
14,C[C@H](CO)N1C[C@H](C)[C@@H](CN(C)Cc2ccccc2)OCCCC[C@H](C)Oc2ccc(NC(=O)Nc3ccc4c(c3)OCO4)cc2C1=O,inactive
15,CN(CC(=O)O)C1CCCC1,inactive
16,C[C@H]1CCCCO[C@@H](CN(C)Cc2ccc(C(F)(F)F)cc2)[C@@H](C)CN([C@@H](C)CO)C(=O)c2cc(NS(=O)(=O)c3ccc(Cl)cc3)ccc2O1,inactive
17,CO[C@@H]1CN(C)C(=O)c2cc(NC(=O)CC(F)(F)F)ccc2OC[C@H](C)N(S(=O)(=O)c2cn(C)cn2)C[C@H]1C,inactive
18,C[n+]1cc2c3c(ccc2c2ccc4cc5c(cc4c21)OCO5)OCO3.[Cl-],active
19,O=c1[nH]cc(/N=C/c2ccncc2)c(=O)[nH]1,inactive
20,C[C@H]1CCCCO[C@H](CN(C)C(=O)C2CCCCC2)[C@@H](C)CN([C@@H](C)CO)C(=O)c2cc(NS(=O)(=O)c3ccc(Cl)cc3)ccc2O1,active
